From PubChem BioAssay (Tox21)
Inconclusive results are not listed. The source made the active and inactive calls. Unless noted, calls follow the shape of the dose curve; as a rule, active = well fitted curve in the direction sought with a large enough effect in the repeat runs; inconclusive = weak or mixed curves; inactive = no such curve, though single readings can be large; an effect the other way counts as inactive or inconclusive.

Columns and labels:
[1] = qHTS assay to identify small molecule antagonists of the estrogen related receptor (ERR) signaling pathway from Tox21 library - cell viability counter screen (AID 1224834); also: nearly all actives have a fitted effect of over 30% in size; also: potency is read from the fitted curve at half-maximal effect
In short: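 Compounds in DMSO were pinned onto ERR cells that had been incubated for 6 h, and the plates were held at 37 C for 17.5 h. CellTiter-Fluor reagent was then added and fluorescence was measured after 30 min.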

[2] = target: Luciferin 4-monooxygenase (Photinus pyralis) (UniProt P08659); test: qHTS assay to identify small molecule inhibitors of firefly luciferase (AID 1224835); also: nearly all actives have a fitted effect of over 25% in size; also: potency is read from the fitted curve at half-maximal effect
In short: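 Quantitative HTS format; KM concentrations of both substrates. Purified P. pyralis FLuc activity quantified from luminescence images.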

[3] = target: Nuclear receptor subfamily 1 group I member 3 (Homo sapiens) (UniProt Q14994); test: qHTS assay to identify small molecule agonists of the constitutive androstane receptor (CAR) signaling pathway (AID 1224839); also: nearly all actives have a fitted effect of over 15% in size; also: potency is read from the fitted curve at half-maximal effect
In short: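 Double-stable HepG2 cells (hCAR, CYP2B6-2.2kb) seeded 4 h before compound addition. Exposure 24 h with 0.75 uM PK11195 final. Luciferase detected by ONE-Glo.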

[4] = qHTS assay to identify small molecule antagonists of the estrogen related receptor signaling pathway with the pleiotropic PPARgamma coactivator (PGC) from Tox21 10K library (AID 1224841; call rule not given here; also: series mostly up to about 92 µM; actives are mostly falling curves and most rising ones were filed inactive; nearly all actives have a fitted effect of over 50% in size)
In short: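 Cells stably carrying the PGC/ERR reporter, seeded at 2,000 per well, received pin-transferred compounds 6 h post-plating. Exposure lasted 18 h at 37 C. Signal: One-Glo luminescence.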

[5] = target: Thyrotropin receptor (Homo sapiens) (UniProt P16473); test: qHTS assay to identify small molecule agonists of the thyroid stimulating hormone receptor (TSHR) signaling pathway (AID 1224843; calls by dose curve; also: nearly all actives have a fitted effect of over 45% in size; also: potency is read from the fitted curve at half-maximal effect)
In short: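 Compounds are titrated over 15 concentrations, in triplicate, onto TSHR-HEK293 cells seeded at 800/well. Plates sit 30 min at room temperature before cAMP-d2 and anti-cAMP cryptate are added; signal is read after a further hour.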

[6] = qHTS assay to identify small molecule antagonists of the constitutive androstane receptor (CAR) signaling pathway - cell viability counter screen (AID 1224837); also: series mostly up to about 92 µM; nearly all actives have a fitted effect of over 45% in size
In short: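 Cells are seeded, rested 4 hr at 37 C/5% CO2, dosed with compound (15-point series) and 50 nM CITCO, incubated a further 23 hr, and then CellTiter-Fluor reagent is added before fluorescence is read. The line is HepG2 with stable hCAR and CYP2B6-2.2kb.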

[7] = qHTS assay to identify small molecule agonists of the constitutive androstane receptor (CAR) signaling pathway - cell viability counter screen (AID 1224836); also: series mostly up to about 92 µM; nearly all actives have a fitted effect of over 45% in size
In short: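 Using CellTiter-Fluor, viability of HepG2 cells harbouring hCAR and CYP2B6-2.2kb was measured following 23 h incubation with a 15-concentration compound series plus PK11195 (0.75 uM final).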

[8] = qHTS assay to identify small molecule antagonists of the estrogen related receptor signaling pathway with the pleiotropic PPARgamma coactivator (PGC) from Tox21 10K library - cell viability counter screen (AID 1224840; active = well fitted cell-killing curve with a large enough effect in the repeat runs, not every such curve was filed as active; also: nearly all actives have a fitted effect of over 40% in size)
In short: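 Cell viability is measured by CellTiter-Fluor fluorescence in PGC/ERR cells that receive compounds after a 6-hour attachment period and are then incubated 17.5 hours at 37 C.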

[9] = target: Nuclear receptor subfamily 1 group I member 3 (Homo sapiens) (UniProt Q14994); test: qHTS assay to identify small molecule antagonists of the constitutive androstane receptor (CAR) signaling pathway (AID 1224838);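 also: HepG2 cells stably expressing hCAR with CYP2B6 luciferase reporter stimulated by CITCO; nearly all actives have a fitted effect of over 40% in size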
In short: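 Luminescence from a CYP2B6-2.2kb promoter reporter in hCAR-expressing HepG2 cells reflects CAR signaling. Cells received compounds at 15 concentrations and 50 nM CITCO (final), then incubated 24 h at 37 C/5% CO2.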

Measured: Potency

Nuclear receptor subfamily 1 group I member 3 (Homo sapiens), sequence (Q14994 whole entry, looked up): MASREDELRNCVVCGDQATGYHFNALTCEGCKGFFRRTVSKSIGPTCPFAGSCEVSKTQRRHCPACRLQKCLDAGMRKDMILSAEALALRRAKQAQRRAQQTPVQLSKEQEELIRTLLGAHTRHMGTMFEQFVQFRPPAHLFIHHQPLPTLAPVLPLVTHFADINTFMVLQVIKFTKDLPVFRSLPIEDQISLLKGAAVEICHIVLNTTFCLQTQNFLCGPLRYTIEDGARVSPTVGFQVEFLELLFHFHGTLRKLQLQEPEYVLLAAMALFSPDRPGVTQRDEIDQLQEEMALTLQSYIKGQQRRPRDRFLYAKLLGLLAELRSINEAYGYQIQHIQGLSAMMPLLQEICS
Thyrotropin receptor (Homo sapiens), sequence (P16473 whole entry, looked up): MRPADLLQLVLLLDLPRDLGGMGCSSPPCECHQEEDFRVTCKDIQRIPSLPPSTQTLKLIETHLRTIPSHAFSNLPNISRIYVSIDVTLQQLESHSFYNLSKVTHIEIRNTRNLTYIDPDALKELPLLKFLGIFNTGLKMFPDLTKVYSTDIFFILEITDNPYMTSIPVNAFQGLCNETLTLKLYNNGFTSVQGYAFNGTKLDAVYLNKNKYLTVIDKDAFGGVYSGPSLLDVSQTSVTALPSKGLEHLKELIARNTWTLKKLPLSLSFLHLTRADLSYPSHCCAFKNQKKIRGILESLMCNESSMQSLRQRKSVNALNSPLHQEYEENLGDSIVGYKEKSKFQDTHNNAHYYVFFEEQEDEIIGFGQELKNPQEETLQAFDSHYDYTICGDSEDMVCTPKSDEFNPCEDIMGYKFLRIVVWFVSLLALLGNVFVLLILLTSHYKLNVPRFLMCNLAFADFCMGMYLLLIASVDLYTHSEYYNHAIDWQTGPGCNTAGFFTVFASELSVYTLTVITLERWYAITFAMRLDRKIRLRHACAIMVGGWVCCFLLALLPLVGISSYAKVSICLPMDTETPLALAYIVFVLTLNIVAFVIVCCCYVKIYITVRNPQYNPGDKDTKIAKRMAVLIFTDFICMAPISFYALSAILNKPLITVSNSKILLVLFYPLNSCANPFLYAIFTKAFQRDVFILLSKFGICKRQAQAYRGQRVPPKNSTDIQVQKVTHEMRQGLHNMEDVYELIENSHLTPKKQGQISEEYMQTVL
Luciferin 4-monooxygenase (Photinus pyralis), sequence (P08659 whole entry, looked up): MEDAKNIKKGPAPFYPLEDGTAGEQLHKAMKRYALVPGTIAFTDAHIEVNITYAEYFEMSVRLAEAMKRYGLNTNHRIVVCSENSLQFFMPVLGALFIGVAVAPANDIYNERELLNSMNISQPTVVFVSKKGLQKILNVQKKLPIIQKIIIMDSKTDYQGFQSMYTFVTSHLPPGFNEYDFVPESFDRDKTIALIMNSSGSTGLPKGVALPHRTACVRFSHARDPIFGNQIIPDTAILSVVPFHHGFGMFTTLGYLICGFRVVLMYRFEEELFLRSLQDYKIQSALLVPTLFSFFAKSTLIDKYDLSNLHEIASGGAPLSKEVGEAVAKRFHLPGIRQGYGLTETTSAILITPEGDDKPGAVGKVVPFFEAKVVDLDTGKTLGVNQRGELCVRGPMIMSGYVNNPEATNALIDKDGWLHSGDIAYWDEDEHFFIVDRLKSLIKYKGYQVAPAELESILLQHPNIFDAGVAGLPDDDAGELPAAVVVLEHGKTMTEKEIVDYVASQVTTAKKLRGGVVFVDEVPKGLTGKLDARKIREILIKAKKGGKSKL

O=C(Nc1ncc([N+](=O)[O-])s1)c1cccs1
inactive: [4] | [5]
active: [1] 13.3 µM | [2] 3.09 µM | [3] 1.33 µM

OC[C@H]1O[C@H](O[C@]2(CCl)O[C@H](CCl)[C@@H](O)[C@@H]2O)[C@H](O)[C@@H](O)[C@H]1Cl
inactive: [1] | [2] | [6] | [5]

O=C(O)CC(O)C(=O)O (stereo not given)
inactive: [2] | [7] | [6] | [3] | [8] | [5]

CCCCC1(COC(=O)CCC(=O)O)C(=O)N(c2ccccc2)N(c2ccccc2)C1=O
inactive: [1] | [2] | [6] | [8] | [4] | [5]

Cc1ncc([N+](=O)[O-])n1C
inactive: [2] | [7] | [6] | [3] | [8] | [4] | [5]

Cc1cc(C)nc(NS(=O)(=O)c2ccc(N)cc2)n1
inactive: [1] | [2] | [6] | [3] | [8] | [5]

CN1[C@@H]2CC(OC(=O)[C@H](CO)c3ccccc3)C[C@H]1[C@@H]1O[C@@H]12 (stereo not given in full)
inactive: [1] | [2] | [6] | [3] | [8] | [5]

CC(=O)CC(c1ccccc1)c1c(O)c2ccccc2oc1=O (stereo not given)
inactive: [1] | [6] | [8]

COc1ccc(CN(CCN(C)C)c2ccccn2)cc1
inactive: [2] | [7] | [6] | [8]

C/C=C/C=C/C(=O)O
inactive: [1] | [7] | [6] | [9] | [3] | [8] | [5]

C=C1CC[C@H](O)C/C1=C\C=C1/CCC[C@]2(C)[C@@H]([C@H](C)CCCC(C)C)CC[C@@H]12
active: [1] 54 µM | [5] 19.2 µM
inactive: [7] | [3]

CC1(C)S[C@@H]2[C@H](NC(=O)[C@H](N)c3ccccc3)C(=O)N2[C@H]1C(=O)O
inactive: [2] | [7] | [6] | [8] | [5]

CNNCc1ccc(C(=O)NC(C)C)cc1
inactive: [1] | [7] | [6] | [9] | [5]

Cc1ccc(S(=O)(=O)O)cc1
inactive: [1] | [6]
